The record followed here is PubChem BioAssay.

Experiment [1] can be described thus: antimalarial activity against Dd2 strain (AID 2302;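 active = growth inhibition above 50% at the single 2 µM test dose, taken to imply half-maximal potency below 2 µM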;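 note: 0% = DMSO untreated growth and 100% = chloroquine plus artemisinin killed control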). The following applies: P. falciparum Dd2 in RBCs, LDH growth readout, 72 h; at 2 µM; active compounds read high.
Experiment [2] is described as follows: human hepatoma cell viability loss – ATP luminescence, cytotoxicity control for P. falciparum antimalarial project, primary screen (AID 2303;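 active = inhibition above 50%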;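 note: 0% = DMSO wells and 100% = digitonin-killed cells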). Conditions: HepG2 viability, 24-48 h, at 10 µM, active compounds read high.
Experiment [3] addresses L-lactate dehydrogenase (Plasmodium falciparum (isolate CDC / Honduras)) (UniProt Q27743). Nature of the experiment: PfLDH activity inhibition – cell lysate, 3D7 strain, counter-screen for P. falciparum growth inhibition project (AID 2304).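 Note: 0% = vehicle and 100% = reference inhibitor.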 The following applies: P. falciparum 3D7 crude extract, LDH APAD/NBT absorbance; at 2 µM; active compounds read high.
Experiment [4] in a line: inhibition of 3D7 malaria parasite growth – strain 3D7 (AID 2306).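 Note: 0% = DMSO wells and 100% = chloroquine plus artemisinin control wells.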 The following applies: P. falciparum 3D7 erythrocytic growth, LDH absorbance, 72 h; at 2 µM; active compounds read high.
The target of experiment [5] is Calcium-dependent protein kinase 1 (Plasmodium falciparum (isolate 3D7)) (UniProt P62344). The experiment can be described thus: PfCDPK1 kinase inhibitors, biochemical, TCAMS library (AID 1159585; cut-off not given, nearly all actives have IC50 up to about 0.98 µM;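 note: inhibitors leave more ATP so luminescence rises with inhibition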). Conditions: recombinant PfCDPK1, Kinase-Glo ATP depletion luminescence.
Experiment [6] has as its target Plasmodium falciparum protein kinase 6 (PK6, PF3D7_1337100) (UniProt Q8IDW1). The experiment can be described thus: PfPK6 kinase inhibitors, biochemical, TCAMS library (AID 1159586). The following applies: recombinant PfPK6, Kinase-Glo ATP depletion luminescence.
Experiment [7] deals with Protein kinase 7 (PK7), Plasmodium falciparum 3D7 (PF3D7_0213400) (UniProt Q7YTF7). Nature of the experiment: inhibition of Plasmodium PK7 catalytic activity – biochemical, TCAMS antimalarial set, Kinase-Glo luminescence (AID 1159587). Conditions: recombinant PfPK7, Kinase-Glo ATP depletion luminescence.
Experiment [8] deals with Calcium-dependent protein kinase 4 (Plasmodium falciparum (isolate 3D7)) (UniProt Q8IBS5). Nature of the experiment: PfCDPK4 kinase inhibitors, biochemical, TCAMS library (AID 1159588; cut-off not given, nearly all actives have IC50 up to about 0.91 µM). The following applies: recombinant PfCDPK4, Kinase-Glo ATP depletion luminescence.

Values without a mark were called inactive. For part of these data: Measured potencies and affinities stand elsewhere. Calls of active or inactive are those of the source. Unless noted, the rule behind the calls is not given here.

Sequence of L-lactate dehydrogenase (Plasmodium falciparum (isolate CDC / Honduras)) (Q27743 whole entry, looked up): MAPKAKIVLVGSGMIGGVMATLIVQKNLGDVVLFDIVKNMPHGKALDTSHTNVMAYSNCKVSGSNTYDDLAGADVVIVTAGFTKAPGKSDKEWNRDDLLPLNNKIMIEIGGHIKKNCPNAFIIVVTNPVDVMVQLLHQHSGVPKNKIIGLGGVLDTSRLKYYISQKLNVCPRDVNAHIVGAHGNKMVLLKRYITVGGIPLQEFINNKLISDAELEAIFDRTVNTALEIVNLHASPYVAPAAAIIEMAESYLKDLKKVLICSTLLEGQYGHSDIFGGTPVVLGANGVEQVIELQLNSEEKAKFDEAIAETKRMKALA
Sequence of Protein kinase 7 (PK7), Plasmodium falciparum 3D7 (PF3D7_0213400) (Q7YTF7 1-343): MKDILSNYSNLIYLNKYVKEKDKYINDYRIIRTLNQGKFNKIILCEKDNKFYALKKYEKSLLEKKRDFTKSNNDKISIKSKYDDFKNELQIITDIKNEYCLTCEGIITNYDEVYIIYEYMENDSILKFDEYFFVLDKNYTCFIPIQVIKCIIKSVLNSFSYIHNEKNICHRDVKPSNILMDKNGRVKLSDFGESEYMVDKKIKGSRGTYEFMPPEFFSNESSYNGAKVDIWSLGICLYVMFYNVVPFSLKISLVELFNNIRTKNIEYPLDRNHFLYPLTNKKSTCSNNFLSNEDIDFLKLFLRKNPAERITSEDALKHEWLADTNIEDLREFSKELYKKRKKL
Sequence of Plasmodium falciparum protein kinase 6 (PK6, PF3D7_1337100) (Q8IDW1 1-305): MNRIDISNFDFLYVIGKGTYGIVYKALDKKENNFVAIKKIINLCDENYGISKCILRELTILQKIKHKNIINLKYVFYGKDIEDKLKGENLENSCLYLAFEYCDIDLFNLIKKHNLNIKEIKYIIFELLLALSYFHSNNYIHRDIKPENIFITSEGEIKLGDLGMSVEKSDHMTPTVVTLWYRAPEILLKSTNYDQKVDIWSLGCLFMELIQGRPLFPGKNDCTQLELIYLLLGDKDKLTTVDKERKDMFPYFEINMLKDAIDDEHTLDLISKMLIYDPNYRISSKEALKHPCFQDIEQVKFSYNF
Sequence of Calcium-dependent protein kinase 4 (Plasmodium falciparum (isolate 3D7)) (Q8IBS5 whole entry, looked up): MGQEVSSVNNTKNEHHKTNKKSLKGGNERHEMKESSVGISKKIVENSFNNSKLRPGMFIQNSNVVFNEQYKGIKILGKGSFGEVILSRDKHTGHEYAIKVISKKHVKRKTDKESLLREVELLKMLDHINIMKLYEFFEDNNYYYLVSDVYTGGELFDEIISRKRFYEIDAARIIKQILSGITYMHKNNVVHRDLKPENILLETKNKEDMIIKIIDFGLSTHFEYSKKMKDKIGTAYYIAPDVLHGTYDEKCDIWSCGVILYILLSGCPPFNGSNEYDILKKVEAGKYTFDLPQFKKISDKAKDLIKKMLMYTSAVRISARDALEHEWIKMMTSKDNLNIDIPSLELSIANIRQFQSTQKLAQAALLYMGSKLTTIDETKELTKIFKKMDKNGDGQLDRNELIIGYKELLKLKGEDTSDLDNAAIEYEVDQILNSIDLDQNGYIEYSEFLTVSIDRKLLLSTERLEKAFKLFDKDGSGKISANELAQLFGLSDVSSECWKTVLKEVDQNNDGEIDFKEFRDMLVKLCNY
Sequence of Calcium-dependent protein kinase 1 (Plasmodium falciparum (isolate 3D7)) (P62344 whole entry, looked up): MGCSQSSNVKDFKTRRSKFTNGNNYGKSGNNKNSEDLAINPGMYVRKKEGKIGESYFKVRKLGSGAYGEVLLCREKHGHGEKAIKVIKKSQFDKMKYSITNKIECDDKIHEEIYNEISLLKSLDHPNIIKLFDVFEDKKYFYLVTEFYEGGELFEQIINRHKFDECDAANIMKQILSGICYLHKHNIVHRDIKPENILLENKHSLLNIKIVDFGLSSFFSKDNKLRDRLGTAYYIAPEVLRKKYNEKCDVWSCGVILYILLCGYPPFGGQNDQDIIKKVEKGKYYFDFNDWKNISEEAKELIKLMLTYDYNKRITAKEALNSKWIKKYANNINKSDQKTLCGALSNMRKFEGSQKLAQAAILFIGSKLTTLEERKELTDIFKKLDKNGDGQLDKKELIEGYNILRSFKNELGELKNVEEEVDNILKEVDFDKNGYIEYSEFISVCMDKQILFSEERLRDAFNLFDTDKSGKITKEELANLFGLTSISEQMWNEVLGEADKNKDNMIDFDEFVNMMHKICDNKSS

For the compound `c1ccc(CCNCc2cccc(-c3ccccc3CNCc3ccc4c(c3)OCO4)c2)nc1`, the results for the growth inhibition in experiment [1] and in experiment [4] were 80% (active) and 90% (active), respectively. In addition, the figures for the inhibition in experiment [2] and in experiment [3] were 41% and -2%, respectively. Further, the result in experiment [5], in experiment [6], in experiment [7] and in experiment [8] was inactive.

Turning to `Cc1nc2c(c(C)nn2C(C)(C)C)c(C)c1CCC(=O)Nc1ccc(CN2CCCC2)cc1`, the growth inhibition was 5% in experiment [1] and 89% (active) in experiment [4]. Moreover, the inhibition was 1% in experiment [2] and 0% in experiment [3]. Also, the result in experiment [5], in experiment [6], in experiment [7] and in experiment [8] was inactive.

Regarding `CC(C)(C)OC(=O)/C=C(\C(=O)OCc1ccc([N+](=O)[O-])cc1)c1csc(NC(c2ccccc2)(c2ccccc2)c2ccccc2)n1`, the growth inhibition in experiment [1] is 97% (active); in experiment [4], 96% (active). Moreover, the inhibition in experiment [2] was 2%; in experiment [3], 3%. The result in experiment [5], in experiment [6], in experiment [7] and in experiment [8] was inactive.

On to `CCN(CC)CCOc1ccc(C(O)(C#CC(O)(c2ccccc2)c2ccc(OCCN(CC)CC)cc2)c2ccccc2)cc1` (centres undefined), for which the growth inhibition in experiment [1] and in experiment [4] was 99% (active) each time. Moreover, the inhibition is 81% (active) in experiment [2] and 4% in experiment [3]. Further, the result in experiment [5], in experiment [6], in experiment [7] and in experiment [8] was inactive.

With `CC[C@H](C)CNC(=O)c1cncc(-c2ccc(CN3CCC(N4CCCC4)CC3)cc2)c1`, the growth inhibition is 100% (active) in experiment [1] and 101% (active) in experiment [4]. The inhibition in experiment [2] was -8%; in experiment [3], 3%. Also, the outcome in experiment [5], in experiment [6], in experiment [7] and in experiment [8] was inactive.

Consider `Fc1ccc2nc(-c3ccc(-c4cccc(CN5CCN(c6ccncc6)CC5)c4)cc3)[nH]c2c1`, for which the growth inhibition in experiment [1] is 101% (active); in experiment [4], 100% (active). The inhibition in experiment [2] is 66% (active); in experiment [3], -3%. Moreover, the outcome in experiment [5], in experiment [6], in experiment [7] and in experiment [8] was inactive.

`CNC(=O)c1cnc(Nc2ccc(N3CCN(C)CC3)cc2)nc1Nc1cccc([N+](=O)[O-])c1`: the growth inhibition in experiment [1] is 100% (active); in experiment [4], 103% (active). Moreover, the inhibition in experiment [2] was 31%; in experiment [3], -8%. In addition, the result in experiment [5], in experiment [6], in experiment [7] and in experiment [8] was inactive.

In the case of `O=C1CN(C(=O)CCC2CCCC2)C(c2ccc(F)cc2)c2cc(F)ccc2N1` (centres undefined), the growth inhibition was 75% (active) in experiment [1] and 100% (active) in experiment [4]. In addition, the inhibition in experiment [2] was 12%; in experiment [3], -5%. Also, the outcome in experiment [5], in experiment [6], in experiment [7] and in experiment [8] was inactive.

For `CCc1c(CCNCCCCCCNCCc2ccc(OC)c(OC)c2C)ccc(OC)c1OC`, the growth inhibition in experiment [1] is 1%; in experiment [4], 98% (active). Moreover, the inhibition is 16% in experiment [2] and 5% in experiment [3]. For the same compound, the outcome in experiment [5], in experiment [6], in experiment [7] and in experiment [8] was inactive.

As for `Cc1cccc2[nH]c(-c3ccc(-c4cccc(NC(=O)C(C)CN(C)C)c4)cc3)nc12` (centres undefined), the figures for the growth inhibition in experiment [1] and in experiment [4] were 61% (active) and 99% (active), respectively. Besides, the inhibition in experiment [2] is 20%; in experiment [3], 1%. For the same compound, the outcome in experiment [5], in experiment [6], in experiment [7] and in experiment [8] was inactive.

`CC(=O)Nc1ccc(C(=O)Nc2cccc(-c3ccc(-c4nc5ccc(F)cc5[nH]4)cc3)c2)cn1`: the growth inhibition in experiment [1] and in experiment [4] was 99% (active) in each case. The inhibition is 10% in experiment [2] and -6% in experiment [3]. The result in experiment [5], in experiment [6], in experiment [7] and in experiment [8] was inactive.

For `Cn1ccnc1Sc1ncccc1[N+](=O)[O-]`, the growth inhibition was 2% in experiment [1] and 96% (active) in experiment [4]. For the same compound, the inhibition in experiment [2] is 0%; in experiment [3], -3%. In addition, the outcome in experiment [5], in experiment [6], in experiment [7] and in experiment [8] was inactive.

For `O=C(Nc1ccc2c(c1)CCN2C1CCN(Cc2ccc(O)cc2)C1)c1ccco1` (centres undefined), the growth inhibition is 63% (active) in experiment [1] and 97% (active) in experiment [4]. The inhibition in experiment [2] is 0%; in experiment [3], -2%. For the same compound, the outcome in experiment [5], in experiment [6], in experiment [7] and in experiment [8] was inactive.

For the compound `CN(C)CCN(Cc1ccccc1)c1ccc([N+](=O)[O-])cc1C(F)(F)F`, the figures for the growth inhibition in experiment [1] and in experiment [4] were 89% (active) and 96% (active), respectively. Also, the inhibition in experiment [2] was 40%; in experiment [3] it was -8%. The result in experiment [5], in experiment [6], in experiment [7] and in experiment [8] was inactive.

On to `Cn1nc(C(F)(F)F)c(-c2ccc(F)cc2)c1NC(=O)Nc1ccc(F)cc1`, for which the growth inhibition is 99% (active) in experiment [1] and 100% (active) in experiment [4]. Also, the values for the inhibition in experiment [2] and in experiment [3] were 5% and -2%, respectively. Besides, the outcome in experiment [5], in experiment [6], in experiment [7] and in experiment [8] was inactive.

As to `COc1ccc(CNCc2ccsc2)cc1-c1ccc(S(=O)(=O)NCCN2CCCC2)s1`, the growth inhibition in experiment [1] was 34%; in experiment [4] it was 101% (active). Besides, the values for the inhibition in experiment [2] and in experiment [3] were 39% and -7%, respectively. In addition, the outcome in experiment [5], in experiment [6], in experiment [7] and in experiment [8] was inactive.

For the compound `N#Cc1ccc(NC(=NC2Cc3ccccc3C2)Nc2cccc(Cl)c2Cl)c(O)c1`, the growth inhibition in experiment [1] was 77% (active); in experiment [4], 94% (active). The inhibition in experiment [2] is 15%; in experiment [3], -10%. In addition, the result in experiment [5], in experiment [6], in experiment [7] and in experiment [8] was inactive.

As for `O=C(N[C@@H](Cc1ccccc1)[C@H](O)CNCCC(F)(F)F)c1cccc(CCC2CC2)c1`, the growth inhibition was 13% in experiment [1] and 87% (active) in experiment [4]. Besides, the results for the inhibition in experiment [2] and in experiment [3] were -4% and 5%, respectively. For the same compound, the result in experiment [5], in experiment [6], in experiment [7] and in experiment [8] was inactive.
